# Results published in ChEMBL document CHEMBL4513216, “Probing the Open Global Health Chemical Diversity Library for Multistage-Active Starting Points for Next-Generation Antimalarials” (ACS Infect Dis, 2020).
# Out of some 69,000 compounds screened, about 8,600 (12%) showed an effect of 50% or more. For the sample, strong results were picked, then their nearest neighbours and some compounds at random.
# Test system: Plasmodium berghei
# Test: Screen against P. berghei liver stage (PbLuc), transformed with Luciferase, at 10uM
# Assay type: functional, HepG2
# Conditions: tested at 10 uM
row,Compound,INHIBITION [%]
1,CC(C)n1cnnc1CCNCc1cn(CCC(N)=O)c2ccccc12,6.94
2,CCc1csc(C2CCCN(C(=O)c3ccco3)C2)n1 (stereo not given),19.6
3,COc1ccccc1C(=O)N1CCCC1c1ncc2c(n1)CCNC2 (stereo not given),26.3
4,O=C(CCc1ccccc1)N1C[C@@H]2CN(Cc3ccoc3)CCO[C@@H]2C1,29.9
5,Cc1cc(NC(=O)CN(c2ccccc2)C(C)C)on1,13
6,COCCO[C@@H]1CCN(C(=O)c2ccc[nH]2)[C@H]1Cc1cnn(C)c1,33.4
7,CCN(Cc1ccc2c(c1)OCO2)c1ncc(S(N)(=O)=O)s1,27.5
8,Cc1nc(N(CCC(N)=O)Cc2ccccc2)c2nc(C)oc2n1,48.8
9,Cc1nc(CCCNC(=O)C2CC(=O)N(C3CCCC3)C2)sc1C (stereo not given),44.7
10,Cn1ccc(C(=O)NC2CCC23CCN(Cc2cnn(C)c2)CC3)c1 (stereo not given),-28.7
11,CN(Cc1ccco1)Cc1cnc2n1CCN(S(C)(=O)=O)CC2,31.9
12,CCOC(=O)N1CCC(OC)c2ccccc2N(C)C(=O)C1 (stereo not given),46.4
13,CN1CCN(C(=O)N2CCC3(CCCN(C4CCOCC4)C3=O)C2)CC1 (stereo not given),-1.15
14,COc1ncccc1C(=O)NC1CCOc2ccccc21 (stereo not given),33.3
15,COCCCN(C)c1cc(C(F)(F)F)nc(-c2cccnc2)n1,59.4
16,COc1cccc2c1OCC(NCCc1cnn(-c3ccccc3)c1)C2 (stereo not given),77.6
17,Cc1nc(Nc2nnc(C)s2)cc(C2CCCN2S(C)(=O)=O)n1 (stereo not given),6.32
18,c1cc(-c2n[nH]cc2-c2ccnc(N3CCCC3)n2)ccn1,33.7
19,Cc1ccc(C(=O)N2C[C@H](N3CCOCC3)[C@@H]3OCCC[C@@H]32)cn1,50.3
20,CCc1c(C)nc2cc(C3CCN(Cc4ccccc4F)C3)nn2c1O (stereo not given),85.9
21,O=c1[nH]nc2c(S(=O)(=O)N3CCCCC3)cccn12,51
22,CCOc1cccc(C(C(=O)O)N(C)Cc2cc(C)no2)c1 (stereo not given),-24.6
23,O=C1CC(c2ccccc2)C2(CCN(CC3CC3)CC2)N1 (stereo not given),31.2
24,Cc1nc2c(c(N3CCN(c4ncccc4C(N)=O)CC3)n1)CCNC2,32.5
25,Cc1cc(N2CCC(NC(C)Cc3ccsc3)CC2)nc(C)n1 (stereo not given),27.9

row,Compound,INHIBITION [%]
1,CCC(=O)N1CCN(Cc2cnc(C)nc2)[C@H]2CS(=O)(=O)C[C@H]21,53.1
2,CCC(=O)NCC(=O)Nc1c(C)cnn1Cc1cc(F)ccc1F,44.2
3,OC(CN1CCN(Cc2ccc(F)c(F)c2)CC1)C1CC1 (stereo not given),-48.4
4,O=C1CC[C@H]2CN(Cc3cccnc3)CC[C@H]2N1CCc1c[nH]cn1,23.9
5,Cc1noc(C)c1CN1C[C@@H]2C[C@H](C(=O)NCC3CC3)N(C)[C@@H]2C1,26
6,CCCS(=O)(=O)N1C[C@@H]2C[C@H](C(=O)N3CCOCC3)[C@H](C1)O2,-19.6
7,O=C(NCCc1c[nH]cn1)c1ccc(S(=O)(=O)NC2CCCC2)cc1,7.65
8,Cc1nnc2ccc(OCCNS(=O)(=O)c3cccs3)nn12,3.13
9,COc1ccccc1OCCN1CCCCC1Cn1cncn1 (stereo not given),79.5
10,Cc1ccn(-c2cccc(C(=O)N3CCCC(n4ccnc4C)C3)c2)n1 (stereo not given),44.8
11,Cc1ccc(C(=O)N2CCC(O)(CN3CCc4ccccc4C3)C2)s1 (stereo not given),51.5
12,COC1CN(C(=O)CC2CCCC2)CCC(=O)N(C)c2ccccc21 (stereo not given),11.6
13,N#CCCN(Cc1cccnc1)C(=O)c1ccc(OCC2CC2)cc1,-92.2
14,O=C(NCc1ccncc1)c1nc2c(o1)CN(C(=O)c1cccnc1)C2,29
15,COc1ccc(C[C@H]2CN(C(=O)c3ccncc3)CC[C@@H]2OC)cc1,34.1
16,Cc1ccc(C(=O)N2CCN(CCc3ccccc3)CC2)c(=O)[nH]1,-6.45
17,Cn1c(CN2CCCC(c3noc(C4CC4)n3)C2)cc(=O)n(C)c1=O (stereo not given),-50.5
18,CC(CNS(C)(=O)=O)Oc1cccc(Cl)c1 (stereo not given),23.8
19,Cc1ccc(CN2CCc3ncnc(-c4cccnc4)c3CC2)o1,13.7
20,CC(C)N1CCc2ncn(C(C)C)c2C1C(=O)NCCN1CCCC1 (stereo not given),30.5
21,Cn1nc(C(=O)N2CCSCC2)cc1NC(=O)c1ccccc1,7.39
22,CC(C)N1CCCC2(CCN(Cc3noc(C4CCCC4)n3)C2)C1=O (stereo not given),70.2
23,O=C(CN1C(=O)CCNC1=O)N1CCOC(c2ccc(Cl)c(Cl)c2)C1 (stereo not given),-52.2
24,FC1(F)CCN(Cc2ccccn2)CC12CCN(c1cnccn1)C2 (stereo not given),34
25,O=C(CCn1ccc2cc(Br)ccc21)NC[C@@H]1CCCN2CCCC[C@H]12,49

row,Compound,INHIBITION [%]
1,COc1c(CNCc2ccnc(N(C)C)c2)c(C(C)C)nn1C,9.47
2,COc1ccnc(N2CCN(C(=O)c3ccc(Cl)o3)CC2)n1,-9.76
3,CCN(C(=O)Nc1nccs1)C(C)c1cccc(O)c1 (stereo not given),71.3
4,NC(=O)C1CCN(C(=O)NC(Cc2ccccc2)C(F)(F)F)CC1 (stereo not given),-82.2
5,COC(=O)CCCNC(=O)N1CCc2c([nH]c3ccc(Cl)cc23)C1,-50
6,CNC(=O)CN1CC[C@H]2CN(C(=O)c3ccccc3F)C[C@H]2C1,19.4
7,O=C(NCc1nnc2n1CCCC2)N1CCc2sccc2C1,5.7
8,NS(=O)(=O)NCc1cc(-c2ccc(C(F)(F)F)cc2)n[nH]1,57.5
9,O=C(CCNC(=O)c1ccoc1)Nc1cc(F)cc(F)c1,54.5
10,CC(C)(C)n1ncc2c1CCCC2NCc1ccsc1 (stereo not given),50.1
11,CN(CCSc1ccccc1)C(=O)C(c1cccnc1)N1CCOCC1 (stereo not given),19.4
12,Cc1nc(CN2C[C@@H]3CN(C(=O)NC(C)C)C[C@@H]3C2=O)cs1,11.3
13,O=C(Cc1noc2ccccc12)N1CCC(Nc2cccnn2)CC1,43.3
14,CC1=C(C#N)C(=O)NC(=O)/C1=C\c1c(C)[nH]n(-c2ccc(C)cc2)c1=O,47.1
15,N#Cc1c(F)cccc1N1CCC(C(=O)Nc2nccs2)CC1,17.5
16,O=C(Cn1ccc2ccc(F)cc21)NC[C@@H]1CCCN2CCCC[C@H]12,58.3
17,CC(C)CC(CO)NC(=O)NCc1csc(N(C)C)n1 (stereo not given),-5.1
18,CC(C)CS(=O)(=O)N1C[C@@H]2C[C@H](C(=O)N(C)C)[C@H](C1)O2,37.5
19,O=C(Cc1cccs1)N1Cc2nc(CN3CCCC3)oc2C1,30.5
20,Cc1n[nH]c(CCC(=O)N2CCOC(Cc3ccc(F)cc3)C2)c1C (stereo not given),55.4
21,CCCN1CCC(NC(=O)c2ccc(F)cc2I)CC1,46.8
22,O=C(NCc1ccco1)c1cccc(CN2CCCC2CO)c1 (stereo not given),5.58
23,COCCNc1ccccc1CNC(=O)NCc1ccc(C)s1,64.1
24,CC(C)=CCC1(CO)CCCN(Cc2nccs2)C1 (stereo not given),-21.1
25,Cc1cnn(CC2CCCCN2C(=O)c2ccc3c(c2)nnn3C)c1 (stereo not given),-17.8
